From PubChem BioAssay (Tox21)
Where “and” joins values, the source holds several entries; their conditions need not be identical. Identical values can stand only once. Records with an inconclusive call do not appear. Where a call stands in place of a potency, no number is given. Some structures have more than one record in an assay (separate samples or runs), and their calls can disagree. Calls of active or inactive are those of the source. Unless noted, the call rests on the fitted dose curve.

Tests used:
[1] = Nuclear factor erythroid 2-related factor 2/antioxidant responsive element (Nrf2/ARE) small molecule agonists: qHTS cell viability counter screen in human keratinocytes (AID 1919968; active means well fitted curve in the direction sought with a large enough effect in the repeat runs; an effect the other way counts as inactive or inconclusive; further: nearly all actives have a fitted effect of over 55% in size; further: potency means the concentration at half of the fitted maximal effect)
Summary of the method: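 Seed 1,500 KeratinoSens cells per well, then incubate 5 h at 37 C/5% CO2. Add compounds in DMSO and incubate 23 h. Add CellTiter-Fluor, wait 1 h and read fluorescence.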

[2] = target: Gonadotropin-releasing hormone receptor (Homo sapiens) (UniProt P30968); assay: Human gonadotropin-releasing hormone receptor (GnRHR) small molecule agonists, calcium flux assay in GnRHR-HEK293 cells (AID 1920063); further: nearly all actives have a fitted effect of over 35% in size
Summary of the method: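 Cells: HEK293 stably expressing human GnRHR. Steps: overnight (18 h) culture, 1 h calcium dye loading at 37 C, compound addition, kinetic fluorescence read at 480/540 nm. Each compound tested at 15 concentrations in triplicate.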

[3] = target: KiSS-1 receptor (Homo sapiens) (UniProt Q969F8); assay: Human kisspeptin (KISS1R) small molecule agonists, calcium flux assay in KISS1R-HEK293 cells (AID 1920064; active means well fitted curve in the direction sought with a large enough effect in the repeat runs; an effect the other way counts as inactive or inconclusive)
Summary of the method: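 Cells plated and incubated 18 h; dye added, 1 h at 37 C; compounds in DMSO pinned in; signal read at 480/540 nm every second for 3 min. Each compound tested at 15 concentrations in triplicate.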

[4] = G protein-coupled receptor (GPCR) small molecule agonists, calcium flux assay: HEK293 wild type cell line counter screen (AID 1920065)
Summary of the method: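 Counter-screen of the Tox21 10K library for non-specific calcium release: dye-loaded cells received compounds in DMSO and were monitored by kinetic fluorescence (480/540 nm, 3 min). Fifteen concentrations, run in triplicate.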

[5] = p53 small molecule agonists, cell-based qHTS assay with human liver microsomes (AID 1963577);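 further: p53 response element beta-lactamase reporter cells with liver microsomes plus NADPH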
Summary of the method: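 In this qHTS, p53 response-element beta-lactamase cells receive test compound together with a microsome/NADPH activating system (0.5 mg/mL final each) and are incubated 16 h at 37 C before LiveBLAzer fluorescence detection.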

[6] = p53 small molecule agonists, cell-based qHTS assay with rat liver microsomes (AID 1963578)
Summary of the method: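 Agonist mode in p53RE-bla reporter cells, with compounds co-incubated 16 h at 37 C alongside 0.5 mg/mL rat liver microsomes and 0.5 mg/mL NADPH (final), followed by a 2 h LiveBLAzer detection step.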

[7] = p53 small molecule agonists, cell-based qHTS assay with human liver microsomes: qHTS cell viability counter screen (AID 1963579); further: nearly all actives have a fitted effect of over 45% in size; further: potency means the concentration at half of the fitted maximal effect
Summary of the method: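 Metabolically activated exposure: compounds, human liver microsomes and NADPH (0.5 mg/mL final apiece) were added to p53RE-bla cells seeded 5 h earlier, left 16 h at 37 C, and then assessed for viability by CellTiter-Glo luminescence.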

[8] = p53 small molecule agonists, cell-based qHTS assay with rat liver microsomes: qHTS cell viability counter screen (AID 1963580); further: nearly all actives have a fitted effect of over 45% in size
Summary of the method: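 p53RE-bla HCT-116 cells were exposed 16 h at 37 C to compounds with rat liver microsomes (0.5 mg/mL) and NADPH (0.5 mg/mL). Viability was measured in the same wells as ATP content by CellTiter-Glo luminescence.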

[9] = p53 small molecule agonists, cell-based qHTS assay: qHTS cell viability counter screen (AID 1963581); further: nearly all actives have a fitted effect of over 45% in size
Summary of the method: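 Cells: HCT-116 with p53 response element-driven beta-lactamase. Treatment: 16 h, 37 C, compounds in DMSO. Read: CellTiter-Glo luminescence after 30 min RT.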

[10] = target: 5-hydroxytryptamine receptor 2A (Homo sapiens) (UniProt P28223); assay: 5-hydroxytryptamine receptor 2A (HTR2A) small molecule antagonists, cell-based qHTS assay (AID 1963586); further: nearly all actives have a fitted effect of over 45% in size; further: potency means the concentration at half of the fitted maximal effect
Summary of the method: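 Antagonist-mode intracellular calcium assay: DOI (4 nM) added after 5 min compound pre-incubation at room temperature to dye-loaded HTR2A-CHO cells. Fluorescence followed for 3 min, sampled every second.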

[11] = target: 5-hydroxytryptamine receptor 2A (Homo sapiens) (UniProt P28223); assay: 5-hydroxytryptamine receptor 2A (HTR2A) small molecule agonists, cell-based qHTS assay (AID 1963587); further: nearly all actives have a fitted effect of over 30% in size
Summary of the method: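 CHO cells stably expressing human HTR2A, plated 18 h, loaded with calcium dye 1 h at 37 C. Agonist mode: compounds added and intracellular calcium fluorescence recorded kinetically for 2 min at 1 sec intervals.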

[12] = target: Muscarinic acetylcholine receptor M1 (Homo sapiens) (UniProt P11229); assay: Cholinergic receptor muscarinic 1 (CHRM1) small molecule antagonists, cell-based qHTS assay (AID 1963588); further: nearly all actives have a fitted effect of over 40% in size; further: potency means the concentration at half of the fitted maximal effect
Summary of the method: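 CHRM1-CHO calcium-flux assay, antagonist mode. Cells were seeded 18 h, dye-loaded 1 h at 37 C and given compound for 5 min at RT, then acetylcholine was added at 50nM. FDSS fluorescence was read 3 min; 15 concentrations, three runs.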

[13] = target: Muscarinic acetylcholine receptor M1 (Homo sapiens) (UniProt P11229); assay: Cholinergic receptor muscarinic 1 (CHRM1) small molecule agonists, cell-based qHTS assay (AID 1963589); further: nearly all actives have a fitted effect of over 35% in size
Summary of the method: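 Agonist-mode qHTS in CHO cells stably carrying human muscarinic M1. Intracellular calcium is tracked by fluorescence every second after compound transfer; each compound runs at 15 concentrations in three independent runs.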

[14] = cAMP Responsive Elements (CRE) small molecule antagonists, cell-based qHTS assay (AID 1963591; active means well fitted inhibition curve with a large enough effect in the signal ratio in the repeat runs, not every such curve was filed as active; the % refers to the signal ratio; further: potency means the concentration at half of the fitted maximal effect)
Summary of the method: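 Antagonist mode: test compounds are co-incubated with the adenylyl cyclase activator NKH477 (0.25 uM final) on CRE-bla HEK293T cells for 3 h at 37 °C, followed by LiveBLAzer substrate loading.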

[15] = target: Beta-2 adrenergic receptor (Homo sapiens) (UniProt P07550); assay: Adrenergic beta2 receptor (ADRB2) small molecule antagonists, cell-based qHTS assay (AID 1963592); further: series mostly up to about 92 µM; nearly all actives have a fitted effect of over 50% in size
Summary of the method: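 Cells (CHO, stable ADRB2 overexpression) incubated 18-20hr at 37C; compounds added from DMSO; agonist mix (1nM isoproterenol, 100uM IBMX, 25uM Ro-20-1724) added; 0.5hr RT; d2-cAMP and anti-cAMP-cryptate added; 1hr RT; 665/615 nm read.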

[16] = target: Beta-2 adrenergic receptor (Homo sapiens) (UniProt P07550); assay: Adrenergic beta2 receptor (ADRB2) small molecule agonists, cell-based qHTS assay (AID 1963593);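 further: CHO cells stably overexpressing human ADRB2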
Summary of the method: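 CHO cells stably over-expressing ADRB2 were plated overnight at 37C, then dosed with compounds plus a stimulation mix containing 100uM IBMX and 25uM Ro-20-1724 for 0.5hr at room temperature. cAMP was measured by HTRF competition, 1hr.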

[17] = target: D(2) dopamine receptor (Homo sapiens) (UniProt P14416); assay: Dopamine D2 receptor (DRD2) small molecule agonists, cell-based qHTS assay (AID 1963594); further: nearly all actives have a fitted effect of over 35% in size
Summary of the method: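 HEK293 cells stably expressing human DRD2, pre-treated with PDE inhibitor Ro20-1724 (0.1 mM final) and compound 10 min at room temperature, then stimulated with NKH477 (200nM […]) for 30 min. cAMP read by HTRF (665/620 nm).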

[18] = target: D(2) dopamine receptor (Homo sapiens) (UniProt P14416); assay: Dopamine D2 receptor (DRD2) small molecule antagonists, cell-based qHTS assay (AID 1963595; active means well fitted inhibition curve with a large enough effect in the signal ratio in the repeat runs, with a control signal flat; the % refers to the signal ratio)
Summary of the method: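 Cells were plated and grown for 24 h at 37 °C. Ro20-1724 (0.1 mM final) went in first, then compound for 10 min. NKH477 (200 nM) with quinpirole (12 nM) followed for 30 min at RT, then HTRF detection reagents for 1 h.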

[19] = p53 small molecule agonists, cell-based qHTS assay (AID 1963582; active means well fitted activation curve with a large enough effect in the signal ratio in the repeat runs, not every such curve was filed as active; the % refers to the signal ratio)
Summary of the method: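 Quantitative HTS in p53RE-bla cells: after a 5 h settling period, compounds delivered in DMSO were left on cells for 16 h at 37 C, and reporter induction was measured as fluorescence following 2 h substrate loading.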

Chain of Muscarinic acetylcholine receptor M1 (Homo sapiens) (P11229 whole entry, looked up): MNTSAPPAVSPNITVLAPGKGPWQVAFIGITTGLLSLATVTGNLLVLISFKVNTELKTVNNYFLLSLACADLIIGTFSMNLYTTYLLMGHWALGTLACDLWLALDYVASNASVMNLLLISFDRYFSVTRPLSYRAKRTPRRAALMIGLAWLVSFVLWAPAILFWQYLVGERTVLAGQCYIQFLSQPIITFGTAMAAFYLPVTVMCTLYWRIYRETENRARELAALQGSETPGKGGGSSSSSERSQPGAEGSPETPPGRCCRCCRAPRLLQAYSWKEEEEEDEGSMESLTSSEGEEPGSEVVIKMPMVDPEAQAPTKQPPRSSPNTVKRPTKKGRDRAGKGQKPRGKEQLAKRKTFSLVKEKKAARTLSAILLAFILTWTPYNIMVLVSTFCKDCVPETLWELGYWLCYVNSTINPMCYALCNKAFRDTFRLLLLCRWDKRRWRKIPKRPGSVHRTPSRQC
Chain of Beta-2 adrenergic receptor (Homo sapiens) (P07550 whole entry, looked up): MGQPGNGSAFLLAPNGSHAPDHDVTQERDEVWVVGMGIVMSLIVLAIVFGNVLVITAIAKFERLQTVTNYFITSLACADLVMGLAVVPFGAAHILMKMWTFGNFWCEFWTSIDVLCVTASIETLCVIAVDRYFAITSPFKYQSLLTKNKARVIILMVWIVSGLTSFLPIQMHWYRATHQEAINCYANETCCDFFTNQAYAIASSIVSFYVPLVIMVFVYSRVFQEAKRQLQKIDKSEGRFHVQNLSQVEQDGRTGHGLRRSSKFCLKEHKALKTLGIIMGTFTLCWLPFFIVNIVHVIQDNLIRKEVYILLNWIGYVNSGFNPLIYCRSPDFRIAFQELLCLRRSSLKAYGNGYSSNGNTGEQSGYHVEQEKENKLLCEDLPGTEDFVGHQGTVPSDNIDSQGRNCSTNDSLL
Chain of Gonadotropin-releasing hormone receptor (Homo sapiens) (P30968 whole entry, looked up): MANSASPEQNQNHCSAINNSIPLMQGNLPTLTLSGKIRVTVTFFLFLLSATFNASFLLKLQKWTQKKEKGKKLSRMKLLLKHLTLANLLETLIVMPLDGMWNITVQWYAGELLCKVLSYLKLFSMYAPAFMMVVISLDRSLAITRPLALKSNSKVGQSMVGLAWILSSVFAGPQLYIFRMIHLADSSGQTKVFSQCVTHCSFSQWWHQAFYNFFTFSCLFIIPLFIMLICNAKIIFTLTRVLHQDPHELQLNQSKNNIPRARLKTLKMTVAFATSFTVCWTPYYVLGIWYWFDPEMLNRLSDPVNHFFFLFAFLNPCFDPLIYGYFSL
Chain of KiSS-1 receptor (Homo sapiens) (Q969F8 whole entry, looked up): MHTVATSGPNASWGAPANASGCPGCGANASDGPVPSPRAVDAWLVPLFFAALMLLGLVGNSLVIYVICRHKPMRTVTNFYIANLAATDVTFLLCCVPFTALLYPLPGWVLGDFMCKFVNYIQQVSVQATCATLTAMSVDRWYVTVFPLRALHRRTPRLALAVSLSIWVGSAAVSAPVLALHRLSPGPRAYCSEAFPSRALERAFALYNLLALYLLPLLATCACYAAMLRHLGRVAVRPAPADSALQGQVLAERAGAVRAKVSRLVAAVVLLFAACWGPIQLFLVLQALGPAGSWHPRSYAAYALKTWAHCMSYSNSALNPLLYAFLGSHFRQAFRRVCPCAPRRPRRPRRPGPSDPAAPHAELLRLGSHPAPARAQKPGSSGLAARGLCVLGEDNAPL
Chain of D(2) dopamine receptor (Homo sapiens) (P14416 whole entry, looked up): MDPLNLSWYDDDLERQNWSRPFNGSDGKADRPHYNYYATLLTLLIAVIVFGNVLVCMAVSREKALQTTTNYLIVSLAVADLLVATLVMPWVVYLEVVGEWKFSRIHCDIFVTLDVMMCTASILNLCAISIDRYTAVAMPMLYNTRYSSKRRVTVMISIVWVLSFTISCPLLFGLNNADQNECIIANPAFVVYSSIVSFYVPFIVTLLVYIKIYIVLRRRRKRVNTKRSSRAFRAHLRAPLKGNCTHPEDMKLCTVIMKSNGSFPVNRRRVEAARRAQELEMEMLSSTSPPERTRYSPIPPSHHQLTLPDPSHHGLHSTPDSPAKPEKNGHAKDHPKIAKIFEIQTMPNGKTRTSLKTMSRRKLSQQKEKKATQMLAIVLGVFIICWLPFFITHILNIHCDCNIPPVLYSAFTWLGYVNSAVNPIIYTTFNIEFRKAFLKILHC
Chain of 5-hydroxytryptamine receptor 2A (Homo sapiens) (P28223 whole entry, looked up): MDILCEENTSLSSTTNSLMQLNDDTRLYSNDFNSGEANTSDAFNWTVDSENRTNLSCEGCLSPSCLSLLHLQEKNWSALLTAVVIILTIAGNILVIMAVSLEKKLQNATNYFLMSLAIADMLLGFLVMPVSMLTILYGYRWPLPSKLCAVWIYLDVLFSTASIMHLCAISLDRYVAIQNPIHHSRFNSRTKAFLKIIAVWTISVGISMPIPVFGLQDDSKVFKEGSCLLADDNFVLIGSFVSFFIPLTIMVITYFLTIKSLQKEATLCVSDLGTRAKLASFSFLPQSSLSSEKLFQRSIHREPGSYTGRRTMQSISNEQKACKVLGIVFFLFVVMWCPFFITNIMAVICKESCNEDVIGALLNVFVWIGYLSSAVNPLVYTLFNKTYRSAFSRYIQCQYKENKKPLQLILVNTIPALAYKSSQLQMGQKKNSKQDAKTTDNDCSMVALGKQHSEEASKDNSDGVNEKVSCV

Q: Which Potency [1] does the source give for `C=Cc1ccncc1` here?
A: inactive

Q: And the Potency [2]?
A: inactive

Q: And the Potency [3]?
A: inactive

Q: And the Potency [4]?
A: inactive

Q: What about the Potency [5] of the same compound?
A: inactive

Q: And the Potency [6]?
A: inactive

Q: What about the Potency [7] of the same compound?
A: inactive

Q: And the Potency [8]?
A: inactive

Q: And the Potency [9]?
A: inactive

Q: What about the Potency [10] of the same compound?
A: inactive

Q: And the Potency [11]?
A: inactive

Q: And the Potency [12]?
A: inactive

Q: What about the Potency [13] of the same compound?
A: inactive

Q: What about the Potency [14] of the same compound?
A: inactive

Q: What about the Potency [15] of the same compound?
A: inactive

Q: What about the Potency [16] of the same compound?
A: inactive

Q: And the Potency [17]?
A: inactive

Q: What about the Potency [18] of the same compound?
A: inactive

Q: What does the source list for `CCCCCC(C)OC(=O)COc1ccc(Cl)c2cccnc12` (configuration not stated)?
A: Potency [1]: inactive; Potency [2]: inactive; Potency [3]: inactive; Potency [4]: inactive; Potency [5]: inactive; Potency [6]: inactive; Potency [7]: inactive; Potency [8]: inactive; Potency [19]: inactive; Potency [10]: inactive; Potency [11]: inactive; Potency [12]: inactive; Potency [13]: inactive; Potency [14]: inactive; Potency [15]: inactive; Potency [16]: inactive; Potency [18]: inactive

Q: With `O=C(c1ccccc1)c1ccc(O)cc1O` as the compound, how does the Potency [1] read?
A: inactive

Q: And the Potency [2]?
A: inactive

Q: And the Potency [3]?
A: inactive

Q: And the Potency [4]?
A: inactive

Q: And the Potency [5]?
A: inactive

Q: And the Potency [6]?
A: inactive

Q: And the Potency [7]?
A: inactive

Q: What about the Potency [8] of the same compound?
A: inactive

Q: What about the Potency [9] of the same compound?
A: inactive

Q: And the Potency [10]?
A: 38.2 µM (active) and 33.4 µM (active)

Q: What about the Potency [11] of the same compound?
A: inactive

Q: What about the Potency [12] of the same compound?
A: 19.2 µM (active) and inactive

Q: What about the Potency [14] of the same compound?
A: inactive

Q: What about the Potency [15] of the same compound?
A: inactive

Q: And the Potency [16]?
A: inactive

Q: And the Potency [18]?
A: inactive

Q: Which Potency [1] does the source give for `Oc1ccc(C2(c3ccc(O)c(C4CCCCC4)c3)CCCCC2)cc1C1CCCCC1` here?
A: 12.2 µM (active)

Q: And the Potency [2]?
A: inactive

Q: What about the Potency [3] of the same compound?
A: inactive

Q: What about the Potency [4] of the same compound?
A: inactive

Q: And the Potency [5]?
A: inactive

Q: And the Potency [6]?
A: inactive

Q: What about the Potency [7] of the same compound?
A: 20.4 µM (active)

Q: And the Potency [8]?
A: inactive

Q: What about the Potency [10] of the same compound?
A: inactive

Q: What about the Potency [11] of the same compound?
A: inactive

Q: What about the Potency [12] of the same compound?
A: inactive

Q: What about the Potency [13] of the same compound?
A: inactive

Q: What about the Potency [14] of the same compound?
A: 21.7 µM (active)

Q: What about the Potency [15] of the same compound?
A: inactive

Q: What about the Potency [17] of the same compound?
A: inactive

Q: What about the Potency [18] of the same compound?
A: inactive
